# Compounds with a hit are over-represented: about 11% of the library has one in this group of screens.
# BAZ2B inh = qHTS Assay for Inhibitors of BAZ2B | AlphaScreen BAZ2B-H3K14Ac peptide displacement | actives 4.4% (n = 360,000) | AID 504333, 2011 | Potency, µM (top dose mostly 114 µM), for the others: at the highest dose activity change, negative = inhibition, usual class: inhibitors; also: potency is read from the fitted curve at half-maximal effect; % is scaled to controls: 0 for no effect and ±100 for the full control effect; nearly all actives have a fitted effect of over 60% in size
#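 BAZ2B (50 nM) with biotin-H3(5-23)K14Ac peptide (50 nM) in PBS pH 7.4, 0.01% Tween-20, preformed 30 min, then compound 30 min at room temperature; top concentration 110uM. AlphaScreen streptavidin donor/nickel chelate acceptor beads (10 ug/mL final), 20 min dark, signal read.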
# HP1b binding inh = HTS for Inhibitors of HP1-beta Chromodomain Interactions with Methylated Histone Tails; AlphaScreen HP1-beta / biotin-H3K9me3 peptide binding; actives 0.56% (n = 390,000); Potency, µM (series often up to 114 µM), without a hit: top-dose activity change, negative = inhibition, usual class: inhibitors; Chromobox protein homolog 1 (Homo sapiens), P83916; also: potency is read from the fitted curve at half-maximal effect; nearly all actives have a fitted effect of over 70% in size
#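 AlphaScreen: HP1-beta (50 nM) preformed 30 min with biotin-H3(1-18)K9me3 peptide (50 nM) in PBS pH 7.4, 0.01% Tween-20. Compound added for 30 min at RT, then streptavidin donor/nickel chelate acceptor beads (10 ug/mL) for 30 min.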
# L3MBTL1 block = qHTS Assay for the Inhibitors of L3MBTL1; actives 0.66% (n = 230,000); Potency, µM (top dose mostly 57.1 µM), for inactives: at the top dose activity, negative = inhibition, actives largely listed as inhibitors; AlphaScreen L3MBTL1–H3K9me1 peptide binding; also: potency is read from the fitted curve at half-maximal effect; % is scaled to controls: 0 for no effect and ±100 for the full control effect; nearly all actives have a fitted effect of over 60% in size
#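 Displacement of a biotinylated histone H3(1-15) peptide monomethylated at Lys9 (75 nM) from L3MBTL1 (50 nM) was measured by AlphaScreen after a 30 min room-temperature compound incubation; cefsulodin titration served as intraplate control.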
# JMJD2A Tudor = qHTS Assay for Inhibitors of JMJD2A-Tudor Domain | AlphaScreen JMJD2A-Tudor / H3K4me3 peptide binding | Potency, µM (series often up to 114 µM), inactives show top-dose activity change, negative = inhibition, most hits filed as inhibitors | Lysine-specific demethylase 4A (Homo sapiens), O75164 | actives 4.4% (n = 390,000); also: potency is read from the fitted curve at half-maximal effect; % is scaled to controls: 0 for no effect and ±100 for the full control effect; nearly all actives have a fitted effect of over 50% in size
# G9a inh = qHTS Assay for Inhibitors of Histone Lysine Methyltransferase G9a | G9a H3K9 monomethylation, AlphaScreen, 2 h | Histone-lysine N-methyltransferase EHMT2 (Homo sapiens), Q96KQ7 | Potency, µM (highest dose often 102 µM), for inactives: top-dose activity, negative = inhibition, hits mostly inhibitors | AID 504332, 2011 | actives 8.8% (n = 350,000); also: potency is read from the fitted curve at half-maximal effect; % is scaled to controls: 0 for no effect and ±100 for the full control effect; nearly all actives have a fitted effect of over 75% in size
#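 G9a (20 nM) preincubated 15 min RT with compounds, then 500 nM biotinylated H3K9 peptide and 20 uM SAM added; 2 h RT reaction. Monomethyl-H3K9 product detected by AlphaScreen with anti-H3K9me1 antibody, streptavidin donor and anti-rabbit IgG acceptor beads.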
# PI5P4K alpha inh = qHTS for Inhibitors of phosphatidylinositol 5-phosphate 4-kinase (PI5P4K). PI5P4Kalpha enzyme, ADP-Glo luminescence, 60 min; active compounds read low. actives 1.2% (n = 330,000). Phosphatidylinositol 5-phosphate 4-kinase type-2 alpha (Homo sapiens), P48426. AID 652105, 2013. max response, %; active = max response of -50% or lower; inconclusive = between -30% and -50%; inactive = -30% or higher; also: value at the top dose of about 77 µM; % is scaled to controls: 0 for no effect and ±100 for the full control effect
# Target sequence (P48426 whole entry, looked up): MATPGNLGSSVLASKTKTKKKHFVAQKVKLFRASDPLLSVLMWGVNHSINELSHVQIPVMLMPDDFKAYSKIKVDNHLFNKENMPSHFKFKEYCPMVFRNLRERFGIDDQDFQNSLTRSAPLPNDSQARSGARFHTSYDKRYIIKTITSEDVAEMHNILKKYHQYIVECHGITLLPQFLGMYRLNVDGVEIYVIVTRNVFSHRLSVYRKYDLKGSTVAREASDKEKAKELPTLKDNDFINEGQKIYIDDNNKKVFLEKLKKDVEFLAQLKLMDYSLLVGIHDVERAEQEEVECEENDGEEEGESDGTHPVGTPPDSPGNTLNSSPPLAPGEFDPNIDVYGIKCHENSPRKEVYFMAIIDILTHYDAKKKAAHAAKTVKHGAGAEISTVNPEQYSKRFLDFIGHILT
#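 Enzyme plus substrate dispensed, test compounds pinned in, then ATP (5 microM final) added. After 60 min at RT, ADP-Glo reagent 1 for 45 min and reagent 2 for 30 min preceded luminescence imaging.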
# * marks the source's active call; other numbers are inactive results; ? = inconclusive; · = no result given; [ ] = another dose, or the depositor's remark. Unless noted, calls follow the shape of the dose curve; as a rule, active = well fitted inhibition curve with a large enough effect; inconclusive = small, poorly fitted or top-dose-only effect; inactive = no such curve, though single readings can be large or run the other way.
SMILES,BAZ2B inh,HP1b binding inh,L3MBTL1 block,JMJD2A Tudor,G9a inh,PI5P4K alpha inh
CCc1cccc(NS(=O)(=O)c2cc(-c3cnc(C)o3)ccc2OC)c1,?,-26%,·,?,-30%[59 µM],·
Cc1cc(-c2ccc(F)cc2)nc2cc(C(N)=O)nn12,-7%,-2%,·,-27%,56µM*,?
Cc1ccc(C(=O)Oc2oc(-c3ccccc3)nc2C=Nc2ccc(N(C)C)cc2)cc1,46%,37%,-12%,-15%,61%[59 µM],-2
CCOC(=O)C1=C(CN2CCN(c3ccc(OC)cc3)CC2)NC(=O)NC1c1ccc(Cl)cc1 (stereo unspecified),·,?,·,13µM*,7.9µM*,·
Cc1ccc(C2NC(=O)c3c(sc4c3CCN(C)C4)N2)s1 (stereo unspecified),-30%,-31%,-5%,?,?,·
O=C(c1ccco1)N1CCC2(CCCN(c3ccncc3)C2)CC1,·,·,·,·,-18%[12.7 µM],·
Cc1cccc(C(=O)Nc2c(C(=O)NCc3ccc(Cl)cc3)sc3nc(C)cc(C)c23)c1,-12%,17%,·,-9%,14%[59 µM],·
Cn1ncc2c(Nc3cccc(C#N)c3)ncnc21,3%,29%,·,?,-9%[59 µM],·
Cc1cccc(OCC(=O)Nc2nnc(-c3ccco3)s2)c1,-32%,35%,-14%,-3%,50µM*,-17
Cn1c(=O)n(C)c2cc(N3CCCCC3)c(NC(=O)c3ccccc3)cc21,50µM*,14%,·,-12%,19%,-3
CCn1c(=O)c2cc(C(=O)Nc3cc(F)ccc3F)sc2c2ccccc21,4%,41%,·,-1%,1%[59 µM],·
CCc1cc2c(cc3c(=O)n(CC(=O)NC4CCCCC4)ncn32)s1,0%,36%,·,8%,7%[59 µM],·
Cc1cc(C)c(NC(=S)N(CCN(C)C)Cc2cccs2)c(C)c1,-36%,19%,·,-29%,-4%[59 µM],4
C/C(=N\NC(=O)C1CC1)c1cccs1,-4%,29%,5%,3%,6%,1
COc1cccc(CNC(=O)c2c(C)oc3ncnc(N4CCOCC4)c23)c1,6%[57.1 µM],23%,·,?,-4%[59 µM],·
BrC(=C\c1ccccc1)/C=N/N1CCN(c2ccccn2)CC1,79µM*,-4%,-6%,-28%,28µM*,13
Cc1cc(C)cc(NC(=S)Nc2cccc3cnccc23)c1,?,?,-29%,-31%,18µM*,0
CCOC(=O)C1CCCN(C(=O)COC(=O)C2=COCCO2)C1 (stereo unspecified),?,-3%,0%,50µM*,50µM*,-10
COc1ccc(N2CCN(CCCNC(=O)c3sc4ncccc4c3-n3cccc3)CC2)cc1,35µM*,-27%[57 µM],·,40µM*,16µM*,·
CCCN(C(=O)c1nn(-c2ccc(C)cc2)c(=O)c2c1c1ccccc1n2C)c1ccccc1C,·,?,·,-12%,-25%[59 µM],·
CCOc1ccc(CCNC(=O)c2ccc3c(c2)nc2n3CCOC2)cc1OCC,4%,26%[57 µM],·,5%,7%[59 µM],·
CCC(Sc1nc(-c2ccccc2)c(-c2ccccc2)[nH]1)C(=O)O (stereo unspecified),-21%,8%,·,-27%,50µM*,-4
O=C(Cn1c(=S)[nH]c2ccccc21)c1ccccc1,-1%,42%,-3%,?,3.5µM*,1
O=S(=O)(NCCc1cn2ccccc2n1)c1ccc2c(c1)CCCC2,-35%,31%,1%,-18%,50µM*,-3

# Assay outcomes (PubChem BioAssay)
